Experimental data reported in PubChem BioAssay AID1159580 (chemical genetic matrix, 2015).
Values joined by “and” are separate entries in the source; they are usually repeats but may differ in a detail not shown here. Equal values may be shown once. The campaign covered roughly 5,500 compounds. About 2,000 (36%) were called active. Inconclusive results (about 18%) are left out. Rule as the data show it: active = normalized growth mostly below about 0.91 (no sharp cut-off); inconclusive = no clear call, values can overlap the other calls; inactive = mostly above about 0.92. The list shows a part of the results.

Test: chemical genetic growth profiling, strain panel (AID 1159580);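 also: tested at 20 µM; growth read once vehicle control cultures reached saturation at 30 °C; 1 = growth at the plate median or of vehicle wells; lower values mean less growth of the strain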
Conditions: growth OD
[1] = S. cerevisiae deletion strains, locus YDR150W, strain NUM1, stronger effect = lower value
[2] = S. cerevisiae deletion strains, locus YGR078C, strain PAC10, stronger effect = lower value
[3] = S. cerevisiae deletion strains, locus YMR307W, strain GAS1, stronger effect = lower value

Measured: normalized growth

C=CCc1ccc(OC(=O)c2ccccc2)c(OC)c1
active: S. cerevisiae deletion strains, locus YLR113W, strain HOG1, stronger effect = lower value 0.841 | S. cerevisiae deletion strains, locus YOR184W, strain ser1, stronger effect = lower value 0.571
inactive: S. cerevisiae deletion strains, locus YBR021W, strain FUR4, stronger effect = lower value 1 | S. cerevisiae deletion strains, locus YBR229C, strain ROT2, stronger effect = lower value 0.99 | S. cerevisiae deletion strains, locus YCL029C, strain bik1, stronger effect = lower value 0.973 | S. cerevisiae deletion strains, locus YDL035C, strain GPR1, stronger effect = lower value 0.916 | S. cerevisiae deletion strains, locus YDL074C, strain BRE1, stronger effect = lower value 0.923 | S. cerevisiae deletion strains, locus YDL101C, strain DUN1, stronger effect = lower value 0.974 | S. cerevisiae deletion strains, locus YDL134C, strain PPH21, stronger effect = lower value 0.95 | S. cerevisiae deletion strains, locus YDL185W, strain tfp1, stronger effect = lower value 0.998 | S. cerevisiae deletion strains, locus YDL192W, strain arf1, stronger effect = lower value 0.928 | S. cerevisiae deletion strains, locus YDR101C, strain arx1, stronger effect = lower value 0.919 | [1] 0.997 | S. cerevisiae deletion strains, locus YDR162C, strain NBP2, stronger effect = lower value 0.947 | S. cerevisiae deletion strains, locus YDR318W, strain mcm21, stronger effect = lower value 0.939 | S. cerevisiae deletion strains, locus YDR388W, stronger effect = lower value 0.979 | S. cerevisiae deletion strains, locus YDR502C, strain sam2, stronger effect = lower value 0.944 | S. cerevisiae deletion strains, locus YER110C, stronger effect = lower value 1.03 | S. cerevisiae deletion strains, locus YER155C, strain BEM2, stronger effect = lower value 0.969 | S. cerevisiae deletion strains, locus YER167W, strain BCK2, stronger effect = lower value 0.939 | S. cerevisiae deletion strains, locus YGL078C, strain dbp3, stronger effect = lower value 0.956 | S. cerevisiae deletion strains, locus YGL086W, strain mad1, stronger effect = lower value 0.933 | S. cerevisiae deletion strains, locus YGL248W, strain PDE1, stronger effect = lower value 0.971 | [2] 0.974 | S. cerevisiae deletion strains, locus YGR135W, strain pre9, stronger effect = lower value 0.965 | S. cerevisiae deletion strains, locus YGR252W, strain gcn5, stronger effect = lower value 0.993 | S. cerevisiae deletion strains, locus YHR030C, strain SLT2, stronger effect = lower value 1 and 0.914 | S. cerevisiae deletion strains, locus YHR079C, strain IRE1 (second series), stronger effect = lower value 0.988 | S. cerevisiae deletion strains, locus YHR079C, strain IRE1, stronger effect = lower value 0.931 | S. cerevisiae deletion strains, locus YHR094C, strain hxt1, stronger effect = lower value 0.988 | S. cerevisiae deletion strains, locus YHR129C, strain ARP1, stronger effect = lower value 0.985 | S. cerevisiae deletion strains, locus YHR200W, strain rpn10, stronger effect = lower value 0.952 | S. cerevisiae deletion strains, locus YIL066C, strain RNR3, stronger effect = lower value 0.973 | S. cerevisiae deletion strains, locus YIL073C, strain SPO22, stronger effect = lower value 1.08 | S. cerevisiae deletion strains, locus YIL125W, strain kgd1, stronger effect = lower value 0.966 | S. cerevisiae deletion strains, locus YIR030C, strain dcg1, stronger effect = lower value 0.983 | S. cerevisiae deletion strains, locus YJL095W, strain BCK1, stronger effect = lower value 0.918 and 0.973 | S. cerevisiae deletion strains, locus YJL134W, strain LCB3, stronger effect = lower value 1 | S. cerevisiae deletion strains, locus YJL168C, strain set2, stronger effect = lower value 1 | S. cerevisiae deletion strains, locus YJL187C, strain SWE1 (second series), stronger effect = lower value 0.954 | S. cerevisiae deletion strains, locus YJR043C, strain POL32, stronger effect = lower value 0.936 | S. cerevisiae deletion strains, locus YJR066W, strain TOR1, stronger effect = lower value 0.954 | S. cerevisiae deletion strains, locus YKL009W, strain mrt4, stronger effect = lower value 0.925 | S. cerevisiae deletion strains, locus YKL068W, stronger effect = lower value 0.979 | S. cerevisiae deletion strains, locus YKL085W, strain MDH1 (second series), stronger effect = lower value 0.981 | S. cerevisiae deletion strains, locus YKL085W, strain MDH1, stronger effect = lower value 0.981 | S. cerevisiae deletion strains, locus YKR001C, strain vps1, stronger effect = lower value 0.908 | S. cerevisiae deletion strains, locus YLR039C, strain RIC1, stronger effect = lower value 0.958 | S. cerevisiae deletion strains, locus YLR058C, strain SHM2, stronger effect = lower value 0.952 | S. cerevisiae deletion strains, locus YLR102C, strain apc9, stronger effect = lower value 0.996 | S. cerevisiae deletion strains, locus YLR268W, strain sec22, stronger effect = lower value 0.965 | S. cerevisiae deletion strains, locus YLR330W, strain CHS5, stronger effect = lower value 0.983 | S. cerevisiae deletion strains, locus YLR371W, strain rom2, stronger effect = lower value 0.985 | S. cerevisiae deletion strains, locus YLR418C, strain cdc73, stronger effect = lower value 0.935 | S. cerevisiae deletion strains, locus YML016C, strain PPZ1, stronger effect = lower value 1 | S. cerevisiae deletion strains, locus YML032C, strain rad52, stronger effect = lower value 0.926 | S. cerevisiae deletion strains, locus YML124C, strain tub3, stronger effect = lower value 0.977 | S. cerevisiae deletion strains, locus YMR078C, strain ctf18, stronger effect = lower value 0.978 | S. cerevisiae deletion strains, locus YMR223W, strain ubp8, stronger effect = lower value 0.967 | S. cerevisiae deletion strains, locus YMR263W, strain SAP30, stronger effect = lower value 0.998 | [3] 1.2 | S. cerevisiae deletion strains, locus YNL067W, strain RPL9B, stronger effect = lower value 0.969 | S. cerevisiae deletion strains, locus YNL128W, strain TEP1, stronger effect = lower value 0.992 | S. cerevisiae deletion strains, locus YNL153C, strain GIM3, stronger effect = lower value 1.02 | S. cerevisiae deletion strains, locus YNL183C, strain NPR1, stronger effect = lower value 0.933 | S. cerevisiae deletion strains, locus YNL233W, strain BNI4, stronger effect = lower value 0.979 | S. cerevisiae deletion strains, locus YNL250W, strain rad50, stronger effect = lower value 1.03 | S. cerevisiae deletion strains, locus YNL271C, strain bni1, stronger effect = lower value 0.994 | S. cerevisiae deletion strains, locus YNL298W, strain CLA4, stronger effect = lower value 0.95 | S. cerevisiae deletion strains, locus YNL307C, strain MCK1, stronger effect = lower value 0.961 | S. cerevisiae deletion strains, locus YNR052C, strain pop2, stronger effect = lower value 0.998 | S. cerevisiae deletion strains, locus YOL006C, strain TOP1, stronger effect = lower value 0.779 | S. cerevisiae deletion strains, locus YOL012C, strain htz1 1.51 | S. cerevisiae deletion strains, locus YOL147C, strain pex11, stronger effect = lower value 0.964 | S. cerevisiae deletion strains, locus YOR061W, strain CKA2, stronger effect = lower value 0.986 | S. cerevisiae deletion strains, locus YOR069W, strain VPS5, stronger effect = lower value 0.994 | S. cerevisiae deletion strains, locus YOR136W, strain idh2, stronger effect = lower value 0.977 | S. cerevisiae deletion strains, locus YOR144C, strain elg1, stronger effect = lower value 0.981 | S. cerevisiae deletion strains, locus YOR231W, strain MKK1, stronger effect = lower value 0.915 | S. cerevisiae deletion strains, locus YOR316C, strain cot1, stronger effect = lower value 0.985 | S. cerevisiae deletion strains, locus YPL256C, strain CLN2, stronger effect = lower value 0.925 | S. cerevisiae deletion strains, locus YPR119W, strain clb2, stronger effect = lower value 0.971 | S. cerevisiae deletion strains, locus YPR141C, strain kar3, stronger effect = lower value 0.991 | S. cerevisiae deletion strains, locus YPR163C, strain tif3, stronger effect = lower value 0.943 | S. cerevisiae deletion strains, locus YPR167C, strain met16, stronger effect = lower value 0.943 | S. cerevisiae deletion strains, strain wtn01, stronger effect = lower value 0.906 | S. cerevisiae strains, strain wild type, stronger effect = lower value 0.93

COc1cc(CC(=O)O)ccc1O
inactive: S. cerevisiae deletion strains, locus YAL013W, strain DEP1, stronger effect = lower value 1 | S. cerevisiae deletion strains, locus YAL040C, strain CLN3, stronger effect = lower value 1.07 | S. cerevisiae deletion strains, locus YCL061C, strain MRC1 (second series), stronger effect = lower value 0.989 | [1] 0.992 | S. cerevisiae deletion strains, locus YDR363W, strain ESC2, stronger effect = lower value 0.982 | S. cerevisiae deletion strains, locus YER002W, strain NOP16, stronger effect = lower value 0.97 | [2] 0.986 | [3] 1.01 | S. cerevisiae deletion strains, locus YNL175C, strain NOP13, stronger effect = lower value 0.967 | S. cerevisiae deletion strains, locus YNL197C, strain WHI3, stronger effect = lower value 0.977 | S. cerevisiae deletion strains, locus YNL224C, strain SQS1, stronger effect = lower value 0.985 | S. cerevisiae deletion strains, locus YNL322C, strain KRE1, stronger effect = lower value 0.987 | S. cerevisiae deletion strains, locus YOR083W, strain WHI5 (second series), stronger effect = lower value 0.942 | S. cerevisiae deletion strains, locus YPL055C, strain LGE1, stronger effect = lower value 0.995 | S. cerevisiae deletion strains, locus YPL241C, strain CIN2, stronger effect = lower value 0.991
